An excerpt weighted towards active compounds, which were near 3% of everything screened.
KDM5B inh: Primary screen for KDM5B Histone Demethylases FDH-coupled qHTS | Lysine-specific demethylase 5B (Homo sapiens), Q9UGL1 | KDM5B demethylase, FDH-coupled NADH fluorescence (FDH is formaldehyde dehydrogenase) | Potency, µM (top dose mostly 57.7 µM), hits mostly inhibitors | 220,000 tested, 2.6% active | AID 1347165, 2019; further: potency means the concentration at half of the fitted maximal effect; 0% is about no effect; nearly all actives have a fitted effect of over 70% in size
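qHTS format, multiple compound concentrations. Buffer 50 mM HEPES pH 7.5/0.01% Tween-20; 200 nM KDM5BΔAP final; 10 min compound preincubation; substrate-mix levels 12.5 µM peptide, 25 µM α-KG, 0.25 mM NAD⁺; 30 min RT; ΔRFU.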
SNCA expr inhib: Primary qHTS assay for inhibitors of alpha-synuclein gene (SNCA) expression. HEK-293 SNCA-luciferase knock-in, luminescence, 24 h. Potency, µM (highest dose often 57.2 µM), inactives show top-dose activity change, negative = inhibition, hits mostly inhibitors. 140,000 tested, 0.17% active. AID 1671194, 2021;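 further: potency means the concentration at half of the fitted maximal effect; plate controls were DMSO cells for no effect and cell-free wells for full effect; nearly all actives have a fitted effect of over 45% in size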
HEK293 viab: GF-AFC viability counterscreen for inhibitors of alpha-synuclein gene (SNCA) expression; HEK-293-SNCA-luc viability, GF-AFC fluorescence, 24 h; Potency, µM (doses to about 57.1 µM), for inactives: top-dose activity change, negative = cytotoxicity, usual class: cytotoxic; 150,000 tested, 0.12% active; AID 1671193, 2021;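 further: potency means the concentration at half of the fitted maximal effect; 0% = DMSO-treated cells and -100% = medium-only wells without cells; nearly all actives have a fitted effect of over 30% in size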
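HEK-293-SNCA-luc cells (1500/well) plated 24 h, then exposed 24 h to a dilution series; GF-AFC added 30 min at 37C, fluorescence 405/540 nm; normalised to medium-only and DMSO wells, Hill fit.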
IP6K1 inhibitor: Primary qHTS assay for small molecule inhibitors of Inositol hexaphosphate kinase 1 (IP6K1) | IP6K1 kinase, ADP-Glo luminescence, 2 h; hits give low values | activity change, % (series mostly up to about 58 µM) | 140,000 tested, 0.81% active; in the data active means activity change below about -25%; further: on the % scale 0 is the no-effect control and ±100 the full control effect
Target sequence (Q92551 whole entry, looked up): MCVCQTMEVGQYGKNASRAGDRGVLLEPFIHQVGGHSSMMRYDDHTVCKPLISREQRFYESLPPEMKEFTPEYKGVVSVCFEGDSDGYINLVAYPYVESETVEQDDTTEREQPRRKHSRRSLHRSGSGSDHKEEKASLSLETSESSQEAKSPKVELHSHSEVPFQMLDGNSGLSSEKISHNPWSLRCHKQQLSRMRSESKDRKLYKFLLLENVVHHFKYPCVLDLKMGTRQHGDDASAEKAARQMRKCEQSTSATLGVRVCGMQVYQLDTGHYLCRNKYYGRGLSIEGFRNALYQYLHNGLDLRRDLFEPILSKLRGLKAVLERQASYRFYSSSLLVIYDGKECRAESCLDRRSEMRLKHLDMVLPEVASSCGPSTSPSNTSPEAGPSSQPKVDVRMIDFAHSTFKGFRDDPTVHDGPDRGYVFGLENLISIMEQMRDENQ
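ADP-Glo luminescence measures ADP made by human IP6K1 during a 2 h RT reaction with ATP/IP6 (mix at 1.3 mM/130 uM); top library doses 57.5 and 19.1 uM final.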
* = called active by the depositor; [ ] = dose if it differs, or a comment. Unless noted, the call rests on the fitted dose curve; in most records, active means well fitted curve in the direction sought with a large enough effect; inconclusive means small, poorly fitted or top-dose-only effect, or another doubt; inactive means no such curve, though single readings can be large; an effect the other way counts as inactive or inconclusive.

For O=[S+]1([O-])NC2(CCN(Cc3ccc(Cl)s3)CC2)COc2ccccc21 the results were KDM5B inh 71µM*, SNCA expr inhib -19%, HEK293 viab 2% and IP6K1 inhibitor -9.
N#Cc1ccc(CN2CCC3(CC2)CC(=O)c2ccccc2O3)cc1 was read as KDM5B inh 32µM*, SNCA expr inhib -24%[87.6 µM], HEK293 viab -17%[87.6 µM] and IP6K1 inhibitor -4.
For Cc1noc(C)c1-c1cc2c(cc(C)n2CCN(C)C)c(-c2ccccc2)n1 the results were KDM5B inh 32µM*, SNCA expr inhib 0%[87.6 µM], HEK293 viab -16%[87.6 µM] and IP6K1 inhibitor -3.
`Cc1nc2nc3ccn(CCN4CCOCC4)c(=O)c3c(-c3ccccc3)n2n1` gave KDM5B inh inactive.
`C=CCCC(CN1CCCOCC1)Oc1ccc(C#N)cn1` (stereo not drawn) gave KDM5B inh inactive, SNCA expr inhib -23%, HEK293 viab 0% and IP6K1 inhibitor 17.
Screening COc1cc(NC(=O)c2cc3n(n2)CC(c2ccc(Br)cc2)OC3)cc(OC)c1OC (stereo not drawn) returned KDM5B inh 32µM*, SNCA expr inhib inconclusive, HEK293 viab -19% and IP6K1 inhibitor -3.
`O=C(Nc1ncc(-c2cccc(F)c2)c2c1OCC2)c1ccncc1` gave KDM5B inh inactive, SNCA expr inhib -2%[87.6 µM], HEK293 viab 12%[87.6 µM] and IP6K1 inhibitor 1.
Screening CN(CCc1ccccn1)c1ccc(-c2nc(COc3ccccc3)no2)cn1 returned KDM5B inh 28µM*, SNCA expr inhib 63%, HEK293 viab -16% and IP6K1 inhibitor 11.
For COCCNC(=O)c1ccc2c(c1)N(C)C(CC(=O)NCc1ccoc1)CO2 (stereo not drawn) the results were KDM5B inh 28µM*, SNCA expr inhib 20%, HEK293 viab 4% and IP6K1 inhibitor -5.
Screening NC(=O)c1ccc(CNC2(c3ccc(F)cc3)CCCC2)cc1 returned KDM5B inh inactive.
Screening Cn1ncc2c(C(=O)N3CCN(c4ncccn4)CC3)cc(-c3ccccc3F)nc21 returned IP6K1 inhibitor 2.
For COc1ccc(OC)c(-c2cc(-c3cccs3)nc3c(C)noc23)c1 the results were KDM5B inh 40µM*, SNCA expr inhib -24%[87.6 µM], HEK293 viab 5%[87.6 µM] and IP6K1 inhibitor -11.
Cc1noc(C)c1-c1nccc2c(=O)cc(-c3ccccn3)oc12 was read as KDM5B inh 28µM*, SNCA expr inhib -6%[87.6 µM], HEK293 viab 14%[87.6 µM] and IP6K1 inhibitor -10.
CN(C(=O)CSc1nnc(-c2cccnc2)o1)C1(c2ccccc2Cl)CCCCC1=O (stereo not drawn) was read as KDM5B inh inactive.
`O=C(NCCc1ccc(Cl)cc1)c1nc(-c2cccnc2)c2cnccn12` gave KDM5B inh 25µM*, SNCA expr inhib inconclusive, HEK293 viab 5% and IP6K1 inhibitor 8.
Screening Cc1cc(Cl)ccc1OC(C)c1nc(-c2ccc(Br)o2)no1 (stereo not drawn) returned KDM5B inh inactive.
`CCC(CC)C(=O)N1C[C@@H](CO)[C@@H]2Oc3ccc(Cl)cc3[C@@H]21` gave IP6K1 inhibitor 9.
`Cn1ncc2c(C(=O)NCc3ccc(F)cc3)cc(C(C)(C)C)nc21` gave KDM5B inh 45µM*, SNCA expr inhib -11%[87.6 µM], HEK293 viab 4%[12.5 µM] and IP6K1 inhibitor 7.
For COCC(=O)N[C@H]1CO[C@H]2[C@@H]1OC[C@@H]2Nc1nccc(-c2cccc(F)c2)n1 the results were KDM5B inh 35µM*, SNCA expr inhib 22%[87.6 µM], HEK293 viab -4%[87.6 µM] and IP6K1 inhibitor -5.
For COc1ccccc1-c1ccnc(N[C@H]2CO[C@H]3[C@@H]2OC[C@@H]3NC(=O)COc2ccccc2)n1 the results were KDM5B inh 22µM*, SNCA expr inhib 20%, HEK293 viab 6% and IP6K1 inhibitor -4.
`CCNc1ncnc2sc3c(c12)CCN(Cc1cccnc1)C3` gave KDM5B inh inconclusive, SNCA expr inhib -20%, HEK293 viab 2% and IP6K1 inhibitor -3.
